The subject of assay [1] is Aerobactin synthetase IucA (Klebsiella pneumoniae hvKP1). The experiment in a line: IucA enzyme inhibition, primary screen, biochemical, Spectrum library (AID 1346200).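 Note: 100% = wells without compound and 0% = wells lacking enzyme.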 Particulars: malachite green pyrophosphate, A620, at 8 µM, hits give low values.
The test system of assay [2] is Aerobactin synthetase IucA (Klebsiella pneumoniae, hypervirulent). Briefly: biochemical IucA inhibition screen of LOPAC library by absorbance (AID 1346212).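 Note: 100% = no compound wells and 0% = no enzyme wells.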 Particulars: IucA enzyme assay, absorbance (OD) readout; hits give low values;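 tested at 8 µM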.

Several values for one entry are separate records, joined by “and”; a condition that tells them apart may be missing. Equal values may be shown once. A number with no mark means an inactive call. The rule behind the calls is not given here.

As a reminder, the remaining activity is the signal under treatment as a percentage of the control signal.

In the case of `COc1ccc2[nH]cc(CCNC(C)=O)c2c1`, the activity remaining in assay [1] was 111%. The remaining activity in assay [2] is 118%.

Regarding `CCN(CC)CCCC(C)Nc1c2ccc(Cl)cc2nc2ccc(OC)cc12` (stereo not given), the activity remaining in assay [1] is 93.4%. Also, the remaining activity in assay [2] is 115%.

For `NC(=O)c1ncn([C@@H]2O[C@H](CO)[C@@H](O)[C@H]2O)n1`, the activity remaining in assay [1] was 120%. Moreover, the remaining activity in assay [2] is 96.8%.

As to `NC[C@H](O)c1ccc(O)c(O)c1`, the activity remaining in assay [1] was 107%. The remaining activity in assay [2] is 118%.

As to `c1ccc2c(CC3=NCCN3)cccc2c1`, the activity remaining in assay [1] is 106%. In assay [2], the remaining activity was 115%.

On to `Cc1scc2c1N(C(=O)CN1CCN(C)CC1)c1ccccc1NC2=O`, for which the activity remaining in assay [1] is 117%. The remaining activity in assay [2] was 105%.

On to `Clc1ccc2c(c1)C(N1CCNCC1)=Nc1ccccc1O2`, for which the activity remaining in assay [1] is 109%. Further, the remaining activity in assay [2] was 126%.

Regarding `O=NN(CCCl)C(=O)NCCCl`, the activity remaining in assay [1] was 123%. Besides, in assay [2], the remaining activity is 115%.

With `Cc1ccc(N(CC2=NCCN2)c2cccc(O)c2)cc1`, in assay [1], the activity remaining was 117%. Further, the remaining activity in assay [2] was 92.9%.

Turning to `CC(C)(C)NCC(O)c1cc(O)cc(O)c1` (stereo not given), in assay [1], the activity remaining was 109%. Also, the remaining activity in assay [2] was 109%.

For `CN(C)c1ccc(O)c2c1C[C@H]1C[C@H]3[C@H](N(C)C)C(=O)C(C(N)=O)=C(O)[C@@]3(O)C(=O)C1=C2O`, the activity remaining in assay [1] is 105%. The remaining activity in assay [2] is 110%.

As for `O=c1c(-c2ccc(O)cc2)coc2cc(O)ccc12`, the activity remaining in assay [1] was 118%. In addition, the remaining activity in assay [2] is 99.6%.

Regarding `CNCCCN1c2ccccc2CCc2ccccc21`, the activity remaining in assay [1] is 100%. Moreover, in assay [2], the remaining activity is 105%.

Take `O=c1c(O)c(-c2ccc(O)c(O)c2)oc2cc(O)cc(O)c12`: the activity remaining in assay [1] is 99.3%. In addition, the remaining activity in assay [2] was 122%.

`O=C(O)c1ccccc1Nc1ccccc1`: in assay [1], the activity remaining was 106%. Besides, the remaining activity in assay [2] was 108%.

On to `Cc1ccc(S(=O)(=O)NC(=O)NN2CCCCCC2)cc1`, for which, in assay [1], the activity remaining was 117%. Further, in assay [2], the remaining activity was 91.6%.

Regarding `CN1CCN2c3ccccc3Cc3ccccc3C2C1` (stereo not given), in assay [1], the activity remaining was 119%. Besides, in assay [2], the remaining activity is 120%.

Turning to `CN(C)CCCN1c2ccccc2CCc2ccccc21`, the activity remaining in assay [1] is 107%. In assay [2], the remaining activity is 90.4%.

As for `Nc1ncn([C@@H]2O[C@H](CO)[C@@H](O)[C@H]2O)c(=O)n1`, in assay [1], the activity remaining is 104%. In addition, in assay [2], the remaining activity is 112%.

With `O=c1n(CCCN2CCN(c3cccc(Cl)c3)CC2)nc2ccccn12`, in assay [1], the activity remaining was 112%. The remaining activity in assay [2] is 118%.

For `NNc1nncc2ccccc12`, the activity remaining in assay [1] is 102%. In addition, the remaining activity in assay [2] was 101%.

In the case of `C[N+](C)(C)CCOC(N)=O`, the activity remaining in assay [1] is 93.2%. For the same compound, the remaining activity in assay [2] is 119%.

For the compound `COCCOC(=O)C1=C(C)NC(C)=C(C(=O)OC(C)C)C1c1cccc([N+](=O)[O-])c1` (stereo not given), in assay [1], the activity remaining is 118%. Moreover, in assay [2], the remaining activity was 111%.

Consider `O=C(Nc1ccc([N+](=O)[O-])cc1Cl)c1cc(Cl)ccc1O`, for which the activity remaining in assay [1] is 93.6%. Further, in assay [2], the remaining activity is 113%.

As for `CN/C(=C\[N+](=O)[O-])NCCSCc1ccc(CN(C)C)o1`, in assay [1], the activity remaining was 91.1%. The remaining activity in assay [2] was 101%.

In the case of `COC(=O)[C@H]1[C@H]2C[C@H]3c4[nH]c5ccccc5c4CCN3C[C@H]2CC[C@@H]1O`, in assay [1], the activity remaining was 107%. Besides, the remaining activity in assay [2] is 95.4%.

For `CCCCNC(=O)NS(=O)(=O)c1ccc(C)cc1`, the activity remaining in assay [1] was 120%. In addition, the remaining activity in assay [2] is 95.4%.

In the case of `CCO/C([O-])=N/c1c[n+](N2CCOCC2)no1`, the activity remaining in assay [1] was 99.6%. In assay [2], the remaining activity was 128%.

Turning to `CNCCCC12CCC(c3ccccc31)c1ccccc12`, the activity remaining in assay [1] was 105%. Also, the remaining activity in assay [2] was 109%.

Regarding `CC1=C(CC(=O)O)c2cc(F)ccc2/C1=C\c1ccc(S(C)=O)cc1` (stereo not given), the activity remaining in assay [1] is 90%. Further, the remaining activity in assay [2] was 119%.

Regarding `COc1ccc(CN(CCN(C)C)c2ccccn2)cc1`, in assay [1], the activity remaining was 118%. Further, in assay [2], the remaining activity was 112%.

For `CCN(Cc1ccncc1)C(=O)C(CO)c1ccccc1` (stereo not given), in assay [1], the activity remaining was 98.9%. Further, the remaining activity in assay [2] is 98.9%.

As for `NCCc1cnc[nH]1`, the activity remaining in assay [1] was 112%. For the same compound, the remaining activity in assay [2] is 112%.

`NCCCCCC(=O)O`: the activity remaining in assay [1] was 113%. Besides, the remaining activity in assay [2] is 113%.

As to `O=c1[nH]cc(F)c(=O)[nH]1`, the activity remaining in assay [1] is 96.1%. In addition, the remaining activity in assay [2] was 98.4%.

For `CCCNC(=O)NS(=O)(=O)c1ccc(Cl)cc1`, the activity remaining in assay [1] was 118%. The remaining activity in assay [2] is 103%.

On to `NS(=O)(=O)c1cc2c(cc1Cl)NC=NS2(=O)=O`, for which the activity remaining in assay [1] was 113%. For the same compound, in assay [2], the remaining activity is 123%.

Take `COc1ccc2c(c1)c(CC(=O)O)c(C)n2C(=O)c1ccc(Cl)cc1`: the activity remaining in assay [1] was 103%. Besides, in assay [2], the remaining activity was 92%.

For `CN(C)C(=O)Oc1cccc([N+](C)(C)C)c1`, in assay [1], the activity remaining is 87.4%. The remaining activity in assay [2] was 120%.

With `COc1ccc(Cl)cc1C(=O)NCCc1ccc(S(=O)(=O)NC(=O)NC2CCCCC2)cc1`, the activity remaining in assay [1] was 91.3%. Moreover, in assay [2], the remaining activity was 120%.

Consider `CC(C)Cn1c(=O)n(C)c(=O)c2[nH]cnc21`, for which, in assay [1], the activity remaining was 108% and 118%. Further, in assay [2], the remaining activity was 108%.

On to `Cn1c(=O)c2[nH]c(C3CCCC3)nc2n(C)c1=O`, for which the activity remaining in assay [1] was 97.7%. Moreover, the remaining activity in assay [2] is 70.6%.

As for `O=C1OC(=O)C2C3CCC(O3)C12` (stereo not given), the activity remaining in assay [1] is 117%. In addition, the remaining activity in assay [2] is 106%.

With `CN(C)CCC=C1c2ccccc2C=Cc2ccccc21`, the activity remaining in assay [1] was 111%. Besides, the remaining activity in assay [2] is 109%.

Consider `OC(CCN1CCCCC1)(c1ccccc1)C1CC2C=CC1C2` (stereo not given), for which, in assay [1], the activity remaining is 87.7%. Besides, the remaining activity in assay [2] was 116%.

Consider `CC(CCc1ccccc1)NCC(O)c1ccc(O)c(C(N)=O)c1` (stereo not given), for which the activity remaining in assay [1] was 121%. Moreover, the remaining activity in assay [2] is 112%.

For `CS(=O)(=O)Nc1ccc([N+](=O)[O-])cc1Oc1ccccc1`, the activity remaining in assay [1] is 113%. Moreover, the remaining activity in assay [2] is 117%.

Turning to `Cc1nnc(SCC2=C(C(=O)O)N3C(=O)[C@@H](NC(=O)Cn4cnnn4)[C@H]3SC2)s1`, in assay [1], the activity remaining was 101%. Moreover, in assay [2], the remaining activity was 119%.

In the case of `O=C(O)c1cc(=O)c2c(Cl)cc(Cl)cc2[nH]1`, in assay [1], the activity remaining was 103%. Besides, the remaining activity in assay [2] was 110%.

On to `CCN(CC)CCNC(=O)c1ccc(N)cc1`, for which, in assay [1], the activity remaining was 95.4%. The remaining activity in assay [2] is 96.2%.

On to `NC(CO)C(=O)NNCc1ccc(O)c(O)c1O` (stereo not given), for which the activity remaining in assay [1] was 109%. Further, the remaining activity in assay [2] was 111%.

As to `CC(=O)OCC1=C(C(=O)O)N2C(=O)[C@@H](NC(=O)Cc3cccs3)[C@H]2SC1`, in assay [1], the activity remaining was 109%. For the same compound, the remaining activity in assay [2] was 117%.

With `O=C(CCc1ccc(O)cc1)c1c(O)cc(O)cc1O`, the activity remaining in assay [1] is 105%. Further, the remaining activity in assay [2] was 79.2%.

Regarding `COC(=O)C1=C(C)NC(C)=C(C(=O)OCCN(C)Cc2ccccc2)C1c1cccc([N+](=O)[O-])c1` (stereo not given), the activity remaining in assay [1] is 107%. Moreover, the remaining activity in assay [2] was 109%.

`O=c1c(-c2ccc(O)cc2)coc2cc(O)cc(O)c12`: in assay [1], the activity remaining is 109%. In addition, the remaining activity in assay [2] was 121%.

On to `Clc1ccc(C(c2ccccc2Cl)C(Cl)Cl)cc1` (stereo not given), for which, in assay [1], the activity remaining is 92.7%. The remaining activity in assay [2] is 111%.

For the compound `CC(CN(C)C)CN1c2ccccc2CCc2ccccc21` (stereo not given), the activity remaining in assay [1] is 105%. The remaining activity in assay [2] was 106%.

In the case of `COc1cc2nc(N3CCN(C(=O)C4CCCO4)CC3)nc(N)c2cc1OC` (stereo not given), in assay [1], the activity remaining was 119%. For the same compound, the remaining activity in assay [2] is 102%.

Consider `O=C(O)/C=C/c1ccc(O)c(O)c1`, for which the activity remaining in assay [1] is 101%. The remaining activity in assay [2] is 117%.

Take `O=C1CC2(CCCC2)CC(=O)N1CCCCN1CCN(c2ncccn2)CC1`: in assay [1], the activity remaining was 118%. Moreover, the remaining activity in assay [2] was 111%.
